# The list is not random: actives were taken first. Their share in the collection is about 2.9%.
# DNA FID counter – displaces DNA intercalator in HCV helicase counter-screen; DNA fluorescent intercalator displacement, fluorescence; inhibition, % at 7.9 µM; 290,000 compounds, 0.17% hits; AID 1845; in the data active means inhibition above about 37%;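 further: 0% = vehicle and 100% = reference compound; higher means more ethidium bromide displaced from hairpin DNA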
# MEKK2mut PB1 HTS – signal of MEK5 binding to mutant human MEKK2 PB1 domain; bead flow cytometry, Alexa488-MEK5 binding to MEKK2 mutant; percent response, % at 10 µM; 290,000 compounds, 0.35% hits; in the data active means percent response above about 24%, passing the limit was not always enough
# dFosB activator – activators of mouse delta FosB homodimer; P13346; purified delta FosB, TAMRA-CDK5 oligo fluorescence polarization; percent of positive-control signal above neutral wells; activation, % at 25 µM; 340,000 compounds, 0.99% hits;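 active means mean activation above about 17%, with every replicate also reaching it, limit read from the data, passing the limit was not always enough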
# Target sequence (P13346 whole entry, looked up): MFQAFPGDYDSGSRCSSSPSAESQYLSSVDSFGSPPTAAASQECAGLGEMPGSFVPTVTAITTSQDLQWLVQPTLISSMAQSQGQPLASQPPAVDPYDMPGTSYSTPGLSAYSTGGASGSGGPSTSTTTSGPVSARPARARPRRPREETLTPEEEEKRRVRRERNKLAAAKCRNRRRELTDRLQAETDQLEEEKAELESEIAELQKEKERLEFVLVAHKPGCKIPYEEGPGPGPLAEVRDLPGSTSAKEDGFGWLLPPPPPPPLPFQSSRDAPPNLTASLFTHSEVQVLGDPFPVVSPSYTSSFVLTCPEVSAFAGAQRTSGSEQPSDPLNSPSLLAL
# MEKK2wt PB1 HTS – raises or lowers MEK5 binding to wildtype human MEKK2 PB1 domain | binding response (% of control), % at 10 µM | bead flow cytometry, Alexa488-MEK5 binding to MEKK2 WT; actives lie on both sides | Q9Y2U5 | 290,000 compounds, 1.1% hits; in the data active means binding response below about 67% or above about 130%
# MEKK3 PB1 HTS – modulators (inhibitors or enhancers) of MEK5 binding to human MEKK3 PB1 domain. bead-based flow cytometry, Alexa488-MEK5 binding to MEKK3; actives lie on both sides; 0 = blocked by unlabeled MEK5, 100 = vehicle. binding response (% of control), % at 10 µM. Q99759. 290,000 compounds, 1.4% hits;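 active means binding response more than 3 SD above or below the average of its plate-row segment, actives on both sides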;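 further: Alexa488 bead fluorescence after subtracting the streptavidin-only scavenger bead signal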
# Starred values were filed as active, the others as inactive; nt = no result shown.
SMILES,DNA FID counter,MEKK2mut PB1 HTS,dFosB activator,MEKK2wt PB1 HTS,MEKK3 PB1 HTS
COc1ccc(N=C2O/C(=C/c3sc(=S)n(CC4CCCO4)c3O)N=C2C#N)cc1 (stereo unspecified),-3,6,nt,33*,98
c1ccc(-c2csc(NC3CCCCC3)n2)cc1,-19,1,-8,103,103
COc1ccc(/C=C2\SC(=S)N(CCC(=O)NCCc3ccc(O)cc3)C2=O)cc1,-24,3,38*,94,98
CCn1c(C)c(C)c2cc(C(=O)N3CCc4ccccc4C3)ccc21,-44,0,19*,97,101
Nc1nnc(SCC(=O)Nc2cccc(S(=O)(=O)N3CCCCC3)c2)s1,nt,nt,-3,nt,nt
Cc1cc2nc(-c3cccnc3SCC(=O)NC(C)C)[nH]c2cc1C,-16,3,-9,104,103
CCC(=O)Nc1nc(-c2ccc3c(c2)CC(C)N3S(C)(=O)=O)cs1 (stereo unspecified),-7,5,-1,-1.0*,99
C=CCc1cc(Cl)ccc1OCCNCCN1CCOCC1,39*,-11,-9,106,98
CCOC(=O)c1c(/N=C/c2cc(C)ccc2O)sc2c1CCN(C)C2,4,33,3,124,102
CC(C)C(C(=O)NCC1CCCO1)N(C(=O)CNS(=O)(=O)c1ccccc1)C1CCCCC1 (stereo unspecified),-34,nt,-4,nt,nt
COc1ccc(C)cc1NC(=O)Cn1c(=O)oc2ccccc21,-6,1,19*,100,100
CCCSc1nc(N)c2c3c(sc2n1)CN(C)CC3,3,nt,-8,nt,nt
C[C@H](N)C(=O)N1CCC(C(=O)N[C@@H](Cc2ccccc2)C(=O)Nc2ccc(F)cc2)CC1,20,-3,-1,95,97
Cc1c(C(=O)Nc2ccc(C(F)(F)F)cc2)sc2ncn(CC(=O)N3CCN(c4ccccn4)CC3)c(=O)c12,-9,-5,10,101,101
Cc1ccccc1C(=O)Nc1nnc(CC(=O)N/N=C/c2cn(Cc3ccccc3)c3ccccc23)s1,-6,5,-4,105,114
COc1ccc(C(CNC(=O)Cc2ccccc2Cl)N2CCCCC2)cc1 (stereo unspecified),1,-4,-8,99,100
CCN(CC)c1ccc(/C=C/c2cccc[n+]2C)c(OC)c1,-86,21,14,12*,98
NSc1nc(N)c2nc(-c3ccccc3)c(-c3ccccc3)nc2n1,1,-6,-5,91,96
S=C(Nc1cc(Cl)cc(Cl)c1)NC1CCN(Cc2ccccc2)CC1,23,10,-40,135*,103
CCN(CC)CCNc1ccc(C)c2sc3ccc(O)cc3c(=O)c12,nt,nt,41*,nt,nt
COc1ccc2nc(/C(C#N)=C\c3ccc(C(=O)O)cc3)[nH]c2c1,-7,44,-6,7.0*,81
O=C(Nc1ccc(N2CCCC2)c(Cl)c1)c1ccc(Br)o1,-1,3,43*,99,101
Brc1ccc(-c2ccc(/C=N/Nc3nc4ccccc4[nH]3)o2)cc1,-4,3,39*,122,97

# Assay outcomes deposited in PubChem BioAssay by several laboratories.
